Measured values from the supplement of paper PMC12494721.
Counter-ions that a name gives are not always drawn.

system: Klebsiella aerogenes DSM 30053; assay: growth (OD595) fold change vs plate DMSO controls (fold change (ratio)); higher = more growth; settings: incubation time: 27 h, anaerobic, 37 °C
Outline: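 Growth is expressed as the fold change relative to the median of the DMSO control wells on each plate. Cultures in mGAM were grown anaerobically in 96-well plates for 27 h at 37 °C, shaken, and read at 595 nm. Readings were blank-subtracted, corrected for compound background with 20 µM compound solutions in water, and converted to OD with a calibration factor of 5. Fold changes above 1.5 were set to NA, and each value is the mean of 2 biological replicates.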

Compound	growth
CC(C)(C)NC[C@H](O)c1ccc(O)c(CO)c1 [Levalbuterol hydrochloride] (20 µM)	1.01
C[N+]1(CCCCC[N+]2(C)CCCC2)CCCC1 [Pentolinium bitartrate] (20 µM)	1.01
O=C1c2cccc(O)c2C(=O)c2c(O)cccc21 [Danthron] (20 µM)	1.01
O=C(N/N=C/c1ccc([N+](=O)[O-])o1)c1ccc(O)cc1 [Nifuroxazide] (20 µM)	0.907
COC(=O)Nc1nc2cc(Sc3ccccc3)ccc2[nH]1 [Fenbendazole] (20 µM)	0.98
CN(C)CCOC(c1ccccc1)c1ccccc1.Cn1c(=O)c2[nH]c(Cl)nc2n(C)c1=O [Dimenhydrinate] (20 µM)	0.954
CCc1ccc(C(=O)C(C)CN2CCCCC2)cc1 (configuration not stated) [Eperisone Hydrochloride] (20 µM)	0.959
CC12CC3CC(C)(C1)CC(N)(C3)C2 [Memantine hydrochloride] (20 µM)	1
COc1ccc2[nH]cc(CCNC(C)=O)c2c1 [Melatonin] (20 µM)	1.06
CCC(=O)O[C@]1(C(=O)CCl)[C@@H](C)C[C@H]2[C@@H]3CCC4=CC(=O)C=C[C@]4(C)[C@@]3(F)[C@@H](O)C[C@@]21C [Clobetasol propionate] (20 µM)	1.06
CC[C@@H](CO)NCCN[C@@H](CC)CO [Ethambutol dihydrochloride] (20 µM)	1.01
CC(=O)CC(c1ccc([N+](=O)[O-])cc1)c1c(O)c2ccccc2oc1=O (configuration not stated) [Acenocoumarol] (20 µM)	1.02
CCOC1O[C@H]([C@@H](COCc2ccccc2)OCc2ccccc2)[C@H](OCc2ccccc2)[C@H]1O (some centres not stated) [Tribenoside] (20 µM)	0.99
COc1ccc(C[C@@H]2c3cc(OC)c(OC)cc3CC[N@+]2(C)CCC(=O)OCCCCCOC(=O)CC[N@@+]2(C)CCc3cc(OC)c(OC)cc3[C@H]2Cc2ccc(OC)c(OC)c2)cc1OC [Cisatracurium besylate] (20 µM)	1.05
O=C1CN2Cc3c(ccc(Cl)c3Cl)N=C2N1 [Anagrelide] (20 µM)	1.05
Cc1c(C)c2c(c(C)c1O)CCC(C)(C(=O)O)O2 (configuration not stated) [Trolox] (20 µM)	0.962

Compound	growth
COc1cc(C(=O)NCc2ccc(OCCN(C)C)cc2)cc(OC)c1OC [Trimethobenzamide hydrochloride] (20 µM)	0.972
CC=CC(=O)N(CC)c1ccccc1C [Crotamiton] (20 µM)	1.01
CCOC(=O)C1=C(C)NC(C)=C(C(=O)OCC)C1c1ccccc1/C=C/C(=O)OC(C)(C)C [Lacidipine] (20 µM)	0.929
CCOC(=O)CC(=O)N1CCSC1COc1ccccc1OC (configuration not stated) [Moguisteine] (20 µM)	1.02
CC(=O)OCC(=O)NCCCOc1cccc(CN2CCCCC2)c1 [Roxatidine acetate hydrochloride] (20 µM)	1.01
Clc1ccc(C(Cn2ccnc2)OCc2csc3c(Cl)cccc23)c(Cl)c1 (configuration not stated) [Sertaconazole nitrate] (20 µM)	0.993
CC[N+](C)(CC)CCOC(=O)C1c2ccccc2Oc2ccccc21 [Methantheline bromide] (20 µM)	0.979
CN1[C@@H]2CC[C@H]1C[C@@H](OC(c1ccccc1)c1ccccc1)C2 [Benztropine mesylate] (20 µM)	0.975
Nc1c(Br)cc(Br)cc1CN[C@H]1CC[C@H](O)CC1 [Ambroxol hydrochloride] (20 µM)	0.958
COCCCC/C(=N\OCCN)c1ccc(C(F)(F)F)cc1 [Fluvoxamine maleate] (20 µM)	0.994
Clc1ccc(COC(Cn2ccnc2)c2ccc(Cl)cc2Cl)c(Cl)c1 (configuration not stated) [Miconazole] (20 µM)	1.01
CCCCCCCCCCCCCCCC[N+](C)(C)CCN(Cc1ccc(OC)cc1)c1ncccn1 [Thonzonium bromide] (20 µM)	1.02
CCCN(CCC)C(=O)C(CCC(=O)O)NC(=O)c1ccccc1 (configuration not stated) [Proglumide] (20 µM)	1.01
CN(C)CCC(c1ccc(Br)cc1)c1ccccn1 (configuration not stated) [Brompheniramine maleate] (20 µM)	1.07
c1coc(CNc2ncnc3[nH]cnc23)c1 [Kinetin] (20 µM)	0.962
C#C[C@]1(O)CC[C@H]2[C@@H]3CCC4=CC(=O)CC[C@@H]4[C@H]3CC[C@@]21C [Norethindrone] (20 µM)	1
